Assay results published in PubChem BioAssay.
Values joined by “and” are separate entries in the source; they are usually repeats but may differ in a detail not shown here. Equal entries are not always repeated. Results filed as inconclusive are left out. For part of these data: Potency and affinity values are given separately. Active and inactive are the calls of the source. Unless noted, no rule for the calls is given here.

Tests used:
[1] = polyglutamine-triggered caspase-3 activation inhibitors, cell-based (AID 1583); settings: polyglutamine-induced caspase-3 activation, cell assay; stronger effect = higher value;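 tested at 10 µM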
[2] = suppressors of polyQ aggregation in yeast, 75Q-TubU reporter (AID 1593); settings: Yeast 75Q polyglutamine aggregation reporter
[3] = rescue of polyQ-huntingtin neuronal dysfunction in worms, whole organism, C. elegans mechanosensory neurons, N-terminal huntingtin (AID 1599); settings: touch response, stronger effect = higher value
[4] = inhibitors of mitochondrial cytochrome c release, biochemical, purified mitochondria (AID 1603); settings: stronger effect = lower value;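 also: mouse liver mitochondria challenged with calcium chloride; signal normalized to the plate average as 100%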
[5] = inhibitors of polyQ protein aggregation (AID 1604); settings: polyglutamine-induced protein aggregation inhibition assay; stronger effect = higher value; tested at 2.5 µM
[6] = enhancers of glutamate uptake in motor neurons, MN-1 cell line (AID 1612); settings: MN-1 motor neuron cells, stronger effect = higher value;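 also: tested at 1 µM final; 0% = mean of DMSO vehicle wells on each plate; positive means more glutamate uptake than control and negative means less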
[7] = reducers of polyQ inclusions in PC12 cells, cell-based, NGF-treated PC12, GFPQ80 (AID 1614); settings: PC12 NGF-treated GFP-polyQ80 inclusion reduction;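 also: lower means fewer inclusions and 0 means no inclusions at all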
[8] = suppressors of polyglutamine aggregation in yeast, 75Q-TubH (AID 1616); settings: S. cerevisiae 75Q-TubH polyglutamine aggregation suppression; stronger effect = higher value
[9] = circadian clock period modulators, cell-based, LOPAC library, luminescence reporter (AID 2774); settings: circadian reporter cells, at 7 µM, actives lie on both sides;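 also: values are relative to mean of DMSO wells on each plate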
[10] = hESC survival regulators, cell-based (AID 493140); settings: human embryonic stem cell survival screen; stronger effect = higher value;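 also: cells exposed to compounds for four days before counting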
[11] = target: ATP-dependent translocase ABCB1 (Homo sapiens) (UniProt P08183); test: MDR1 (ABCB1) efflux transporter inhibition, cell-based (AID 377; in the data active = fluorescence slope change above about 50%); settings: MDR1-expressing cells, fluorescent substrate accumulation slope; stronger effect = higher value; concentration not given here
Chain of ATP-dependent translocase ABCB1 (Homo sapiens) (P08183 whole entry, looked up): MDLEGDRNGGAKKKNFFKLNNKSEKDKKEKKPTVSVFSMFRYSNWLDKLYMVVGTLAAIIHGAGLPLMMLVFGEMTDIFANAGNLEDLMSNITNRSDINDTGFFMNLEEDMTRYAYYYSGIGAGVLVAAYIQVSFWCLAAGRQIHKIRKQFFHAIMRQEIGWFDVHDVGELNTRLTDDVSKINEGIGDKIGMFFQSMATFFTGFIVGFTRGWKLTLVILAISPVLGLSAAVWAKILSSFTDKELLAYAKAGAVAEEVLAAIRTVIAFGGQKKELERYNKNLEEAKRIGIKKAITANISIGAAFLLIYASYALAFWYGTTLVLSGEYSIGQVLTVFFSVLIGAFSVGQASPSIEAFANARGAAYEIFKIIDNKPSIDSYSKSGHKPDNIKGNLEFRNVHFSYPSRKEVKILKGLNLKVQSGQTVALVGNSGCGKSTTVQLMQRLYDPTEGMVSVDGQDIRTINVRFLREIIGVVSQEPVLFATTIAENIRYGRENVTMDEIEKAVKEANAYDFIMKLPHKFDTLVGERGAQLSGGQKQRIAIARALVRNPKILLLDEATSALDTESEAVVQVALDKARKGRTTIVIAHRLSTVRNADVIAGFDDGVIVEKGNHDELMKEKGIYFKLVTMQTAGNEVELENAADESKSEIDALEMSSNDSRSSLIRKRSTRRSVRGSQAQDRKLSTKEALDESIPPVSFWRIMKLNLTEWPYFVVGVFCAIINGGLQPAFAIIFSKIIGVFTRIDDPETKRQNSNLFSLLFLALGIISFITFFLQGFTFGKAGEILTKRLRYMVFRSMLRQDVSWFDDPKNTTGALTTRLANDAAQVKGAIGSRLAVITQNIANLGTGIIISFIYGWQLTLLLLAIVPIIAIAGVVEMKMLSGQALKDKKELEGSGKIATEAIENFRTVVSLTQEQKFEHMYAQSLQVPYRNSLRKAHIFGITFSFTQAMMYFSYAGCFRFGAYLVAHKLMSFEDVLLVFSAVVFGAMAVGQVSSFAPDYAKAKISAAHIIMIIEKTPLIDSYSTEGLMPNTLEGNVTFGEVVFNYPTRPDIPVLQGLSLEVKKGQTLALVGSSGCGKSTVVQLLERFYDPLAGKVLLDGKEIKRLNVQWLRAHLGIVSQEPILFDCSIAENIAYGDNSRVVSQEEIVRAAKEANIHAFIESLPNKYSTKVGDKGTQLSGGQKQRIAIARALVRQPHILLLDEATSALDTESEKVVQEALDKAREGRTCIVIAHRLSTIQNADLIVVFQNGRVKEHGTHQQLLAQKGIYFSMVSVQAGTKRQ

Row | SMILES | inhibition [1] [%] | score [2] | rescue above control [3] | cytochrome c release ratio [4] | inhibition of aggregation [5] [%] | glutamate uptake change [6] [%] | inclusion score [7] | aggregation suppression score [8] | period change [9] | survival [10] | fluorescence slope change [11]
1 | CCC1(C)CC(=O)NC1=O (stereo unspecified) | 3.06 | 1.25 | 1.02 | 1.3 | 4.76 | -2.95 | 2 | 1.06 | 0.01 h (inactive) | 28.8 (inactive) | 
2 | CS(=O)(=O)Nc1ccc([N+](=O)[O-])cc1Oc1ccccc1 | 6.83 | 0.85 | 3.29 | 3.47 | 42.5 | -10.7 | 2 | 0.728 | 0.17 h (inactive) | 16.8 (inactive) | 50.2% (active)
3 | Cc1cc(C(C)(C)C)c(O)c(C)c1CC1=NCCN1 | -9.11 | 1.29 | 2.64 | 0.88 | 6.98 | -22.6 | 2 | 1.13 | -0.09 h (inactive) | 18.8 (inactive) | 75.3% (active)
4 | COCCc1ccc(OCC(O)CNC(C)C)cc1 (stereo unspecified) | 9.55 | 0.98 | -6.09 | 0.97 | 69.7 | -0.51 | 2 | 0.579 | 0.045 h (inactive) | 15.4 (inactive) | 51% (active)
5 | NCCCCCC(=O)O | -5.51 | 1.37 | 1.88 | 1.36 | 75.6 | -5.97 | 2 | 1.27 | 0.065 h (inactive) | 2 (inactive) | 
6 | Nc1c2c(nc3ccccc13)CCCC2O (stereo unspecified) | 19.1 | 1.04 | -4.39 | 0.96 | 59.1 | 6.03 | 2 | 0.587 | 0.15 h (inactive) |  | 
7 | CN(C)CCOC(=O)COc1ccc(Cl)cc1 | 6.84 | 1.08 | -6.72 | 0.96 | 83.1 | -7.05 | 2 | 1.56 | -0.09 h (inactive) | 8.75 (inactive) | -15.2% (inactive)
8 | CC(=O)OCC1=C(C(=O)O)N2C(=O)[C@@H](NC(=O)CSc3ccncc3)[C@H]2SC1 | -8.64 | 1.04 | -6.1 | 1.02 | 71.9 | -2.14 | 2 | 1.12 | 0.035 h (inactive) | 1.83 (inactive) | 13.4% (inactive)
9 | CCN(CC)CCNC(=O)c1cc(Cl)c(N)cc1OC | -5.58 | 1.42 | -6.22 | 1.15 | 25.8 | -0.01 | 2 | 1.2 | -0.015 h (inactive) | 14.7 (inactive) | 27.9% (inactive)
10 | Cc1cc(C(C)(C)C)cc(C)c1CC1=NCCN1 | 23.6 | 1.63 | -3.36 | 1.05 | 63.4 | 16.9 | 2 | 1.86 | 0.03 h (inactive) | 6.75 (inactive) | 26.6% (inactive)
11 | CCN(CC)CCOCCOC(=O)C1(c2ccccc2)CCCC1 | -3.33 | 1.27 | -4.04 | 0.8 | 94.4 | 7.48 | 1.5 | 1.37 | 0.125 h (inactive) | 5.08 (inactive) | 
12 | O=c1c(O)c(-c2ccc(O)c(O)c2)oc2cc(O)cc(O)c12 | 24.5 | 1.53 | 8.75 | 1.04 | 87.3 | 12.9 | 1 | 1.03 | -0.025 h (inactive) | 4.17 (inactive) and 87 (inactive) | 
13 | O=C(O)CCCCCCCC(=O)O | -26.7 | 1.02 | 10.4 | 1.16 | 79.6 | 4.35 | 2 | 0.919 | 0.115 h (inactive) |  | 
14 | CC(=O)OCC1=C(C(=O)O)N2C(=O)[C@@H](NC(=O)Cc3cccs3)[C@H]2SC1 | 11.1 | 1.29 | -1.7 | 0.78 | -17.5 | 0.12 | 2 | 1.47 | 0.04 h (inactive) | 7.08 (inactive) | 2.1% (inactive)
15 | CCn1cc(C(=O)O)c(=O)c2cc(F)c(N3CCNC(C)C3)c(F)c21 (stereo unspecified) | -6.75 | 1.15 | 3.68 | 1.13 | 80.3 | -4.22 | 2 | 1.06 | -0.015 h (inactive) | 17.1 (inactive) | 
16 | COc1ccc(CN(CCN(C)C)c2ccccn2)cc1 | 17.1 | 1.86 | 23.5 | 0.92 | 12.7 | 0.17 | 2 | 1.48 | 0.06 h (inactive) | 21.9 (inactive) | 102% (active)

Row | SMILES | inhibition [1] [%] | score [2] | rescue above control [3] | cytochrome c release ratio [4] | inhibition of aggregation [5] [%] | glutamate uptake change [6] [%] | inclusion score [7] | aggregation suppression score [8] | period change [9] | survival [10] | fluorescence slope change [11]
17 | O=C1CC2(CCCC2)CC(=O)N1CCCCN1CCN(c2ncccn2)CC1 | -0.71 | 1.18 | 1.91 | 1.06 | 48.3 | 15.2 | 2 | 1.24 | -0.08 h (inactive) | 4 (inactive) | 65.3% (active)
18 | COc1ccc2[nH]cc(CCNC(C)=O)c2c1 | -10 | 1.34 | 0.33 | 0.49 | 46.1 | 7.67 | 2 | 1.76 | -0.21 h (inactive) | 15.4 (inactive) | 
19 | CN(C)[C@@H]1C(=O)C(C(N)=O)=C(O)[C@@]2(O)C(=O)C3=C(O)c4c(O)ccc(Cl)c4[C@@H](O)[C@H]3C[C@@H]12 | 13.2 | 0.8 | 0 | 2.6 | 27.8 | 0.55 | 0 | 0.533 | 0.065 h (inactive) | 2.92 (inactive) | 2.1% (inactive)
20 | CC[N+](CC)(CC)CCOc1cccc(OCC[N+](CC)(CC)CC)c1OCC[N+](CC)(CC)CC | 2.37 | 1.11 | 4.9 | 1.78 | 83.6 | 40.5 | 2 | 1.15 | 0 h (inactive) | 28.5 (inactive) | 
21 | CCCCC1C(=O)N(c2ccccc2)N(c2ccccc2)C1=O | 9.66 | 0.64 | 2.39 | 0.96 | 76 | -15.3 | 2 | 0.296 | 0.01 h (inactive) |  | 
22 | O=C(O)c1cccnc1Nc1cccc(C(F)(F)F)c1 | 18.6 | -0.01 | 7.18 | 0.87 | -18.2 | 6.09 | 1 | 0.0604 | 0.085 h (inactive) | 22.6 (inactive) | 
23 | CN1Cc2c(N)cccc2C(c2ccccc2)C1 (stereo unspecified) | 63.6 | 1.13 | -9.83 | 0.88 | 75 | -14.3 | 2 | 1.65 | -0.06 h (inactive) | 19.8 (inactive) | 80.5% (active)
24 | C=CCc1ccccc1OCC(O)CNC(C)C (stereo unspecified) | 3.86 | 1.39 | 6.88 | 1.44 | 14.3 | -6.27 | 2 | 1.42 | 0.15 h (inactive) | 7.25 (inactive) | 80.3% (active)
25 | NNc1nncc2ccccc12 | 24 | 1.45 | -2.16 | 0.9 | -30.3 | 4.84 | 2 | 1.4 | 0.12 h (inactive) | 18.2 (inactive) | 71.4% (active)
26 | C#CCN(C)Cc1ccccc1 | 17 | 1.16 | 30.7 | 1.06 | 0 | -1.37 | 2 | 1.43 | 0.06 h (inactive) | 31.2 (inactive) | 71.9% (active)
27 | O=C(O)CCC(=O)Nc1ccc(S(=O)(=O)Nc2nccs2)cc1 | -5.43 | 1.2 | -4.64 | 0.78 | 100 | 14.7 | 2 | 1.1 |  | 6.17 (inactive) | 2.1% (inactive)
28 | Nc1ccc(S(=O)(=O)NC(=O)c2ccccc2)cc1 | 20.3 | 1.2 | -4.53 | 0.95 | 47.9 | -23.6 | 2 | 1.16 |  | 3 (inactive) | 30% (inactive)
29 | CC(=O)Nc1ccc(OCC(O)CNC(C)C)cc1 (stereo unspecified) | 19.6 | 1 | 6.87 | 0.77 | 66.7 | -0.19 | 2 | 1.1 |  | 20.5 (inactive) | 57.7% (active)
30 | CCOC(=O)[C@H](CCc1ccccc1)N[C@@H](C)C(=O)N1CCC[C@H]1C(=O)O | 21.1 | 1.21 | 6.04 | 1.13 | 72.2 | -6.34 | 2 | 1.1 |  |  | 54.7% (active)
31 | CC(C(=O)O)c1ccc(C(=O)c2cccs2)cc1 (stereo unspecified) | 7.38 | 0.92 | -0.97 | 1.35 | 91.6 | 15.6 | 2 | 0.589 |  | 6.67 (inactive) | 12.2% (inactive)
